Several values for one entry are separate records, joined by “and”; a condition that tells them apart may be missing. Equal entries are not always repeated. About 83,000 compounds went through this panel and 20% of them were active in at least one assay; those are over-represented in the sample as a whole.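 48-hour exposure, single concentration, 96-well plates; percent growth endpoint where 0 means no net growth. Active: below 10.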
Experiments:
Assay in all cases: NCI-60 one-dose screen, 48 h (100 = growth as untreated, 0 = no growth, -100 = all killed)
Conditions in all cases: 10 µM unless noted
[1] = tested on: NCI-H23 lung
[2] = tested on: NCI-H226 lung
[3] = tested on: NCI-H322M lung
[4] = tested on: HOP-62 NSCLC
[5] = tested on: NCI-H460 lung
[6] = tested on: HOP-92 NSCLC
[7] = tested on: NCI-H522 lung
[8] = tested on: A549/ATCC NSCLC
[9] = tested on: 786-0 renal
[10] = tested on: COLO 205 colon

Measured: growth

CCCCCCCCCCCCCCCCC(=O)O
inactive: [1] 97.6% | [2] 101% | [3] 98% | [4] 104% | [5] 108% | [6] 110% | [7] 102% | [8] 104% | [9] 97.7% | [10] 114%

O=C(O)COc1ccccc1F
inactive: [1] 106% | [2] 94.2% | [3] 106% | [4] 117% | [5] 101% | [6] 96.3% | [7] 106% | [8] 110% | [9] 102% | [10] 114%

COc1cc(Cl)ccc1C
inactive: [1] 90.3% | [2] 98.3% | [3] 85.6% | [4] 99.5% | [5] 34% | [6] 99.3% | [7] 57% | [8] 84.5% | [9] 100% | [10] 94.1%

CC1NC(C)c2ccc3ccccc3c2O1 (stereo not given)
inactive: [1] 102% | [2] 102% | [3] 106% | [4] 108% | [5] 108% | [6] 101% | [7] 88.6% | [8] 106% | [9] 104% | [10] 121%

N#CC1c2ccccc2C=CN1C(=O)c1ccccc1 (stereo not given)
inactive: [1] 104% and 112% | [2] 103% and 89.1% | [3] 105% and 103% | [4] 126% and 101% | [5] 106% and 98.9% | [6] 75.5% | [7] 103% and 91.7% | [8] 104% and 107% | [9] 107% and 102% | [10] 126% and 157%

O=C1CCC(=O)N1CC1CC2CCC1C2 (stereo not given)
inactive: [1] 92.7% and 102% | [2] 95.9% and 92.2% | [3] 104% and 80.5% | [4] 96.2% and 86.7% | [5] 107% and 102% | [6] 99.9% and 101% | [7] 91.8% and 95.2% | [8] 111% and 99.1% | [9] 98.5% and 97.6% | [10] 117% and 92.5%

CCOC(=O)C1=C(C)NC(C)=C(C(=O)OCC)C1
inactive: [1] 103% and 92.2% | [2] 96.7% and 96.4% | [3] 108% and 102% | [4] 117% and 91.3% | [5] 107% and 98.2% | [6] 79.2% and 89.5% | [7] 104% and 106% | [8] 104% and 99% | [9] 117% and 87.5% | [10] 126% and 96.4%

Nc1ccc(Cl)c(S(=O)(=O)O)c1
inactive: [1] 97% | [2] 97.1% | [3] 89.2% | [4] 100% | [5] 105% | [6] 106% | [7] 99.1% | [8] 106% | [9] 104% | [10] 111%

COc1ccc(CCN=Cc2ccc(Cl)cc2)cc1OC
inactive: [1] 100% | [2] 112% | [3] 106% | [4] 107% | [5] 113% | [6] 89.6% | [7] 94.8% | [8] 108% | [9] 108% | [10] 108%

O=C(/C=C/C=C/c1ccc2c(c1)OCO2)N1CCCCC1
inactive: [1] 95.6% and 102% | [2] 104% and 95% | [3] 101% and 113% | [4] 100% | [5] 109% and 113% | [6] 97.3% and 89.6% | [7] 115% and 81.1% | [8] 104% and 98.5% | [9] 103% and 57.4% | [10] 114% and 106%

CCN(C)c1ccccc1
inactive: [1] 102% | [2] 95.7% | [3] 111% | [4] 108% | [5] 108% | [6] 101% | [7] 99.5% | [8] 105% | [9] 97% | [10] 95.7%
